{"source": "patent US20150152398", "about": "“Endoribonuclease and Methods of Use Thereof” (The Regents of the University of California, published 2015)", "data": [{"molecular_target": "T1, TtCas6A (TTHA0078, Cas6) (Thermus thermophilus HB8)", "T1 chain": "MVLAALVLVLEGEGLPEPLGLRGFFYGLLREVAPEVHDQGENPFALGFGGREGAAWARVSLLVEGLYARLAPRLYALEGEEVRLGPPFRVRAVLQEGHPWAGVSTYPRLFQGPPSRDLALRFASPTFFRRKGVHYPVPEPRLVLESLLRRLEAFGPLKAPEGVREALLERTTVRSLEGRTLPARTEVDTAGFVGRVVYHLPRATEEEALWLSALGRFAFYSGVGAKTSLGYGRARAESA", "test": "EMSA; closing base pair; Kd in FIG. 24C only", "conditions": "chain copies: 2 stated (dimer in solution); hairpin; ssRNA; [20,25]", "from_the_text": "FIG. 22 illustrates that TtCas6A and TtCas6B both cleave repeats R1 and R3 and retain their cleaved products. (A) Sequences and predicted secondary structures of T. thermophilus CRISPR repeats. Sites of cleavage are indicated with blue arrows. TtCas6e (TTHB192) cleaves repeat R2, while TtCas6A (TTHA0078) and TtCas6B (TTHB231) both cleave repeats R1 and R3. (B) Cleavage product binding affinities of TtCas6A and TtCas6B enzymes. Maltose binding protein (MBP)-fused TtCas6A or TtCas6B were bound to in 5′-radiolabelled, vitro transcribed R1 and R3 RNAs. Bound and unbound fractions were resolved by electrophoresis on a native polyacrylamide gel and visualized by phosphorimaging. The data for these and all subsequent binding assays were fit with standard binding isotherms (solid line). […] RNA cleavage was monitored using denaturing polyacrylamide gel electrophoresis. […]\nTo test the importance of the stem sequence for substrate RNA recognition by TtCas6A, a series of EMSAs was performed using R1 repeat-derived RNAs that carried single base pair substitutions (C-G→A-U). […] This is consistent with the observation that the lower three C-G base pairs are specifically read out by Arg129. The binding defect observed upon mutation of the closing (uppermost) base pair could be due to loss of stability of the stem-loop structure, which is determined by the closing base-pair (Serra et al, 1993). […]", "values": [{"sequence": "GUUGCAAGGGAUUGAGCCCAGUAAUGGGAU", "binding signal": "~5 fold lower affinity than wild-type RNA"}]}]}
